# Assay results from ChEMBL document CHEMBL2218924, “A broad activity screen in support of a chemogenomic map for kinase signalling research and drug discovery” (Biochem J, 2013).
# Key:
# [1] = biological target: T1, Casein kinase II (Homo sapiens) (UniProt P67870+P68400+P19784); conditions: at 1 µM
# [2] = biological target: T1, Casein kinase II (Homo sapiens); conditions: at 10 µM
# [3] = biological target: Casein kinase II subunit alpha' (Homo sapiens) (UniProt P19784); conditions: at 1 µM
# [4] = biological target: Casein kinase II subunit alpha' (Homo sapiens) (UniProt P19784); conditions: at 10 µM
# [5] = biological target: Dual specificity protein kinase CLK2 (Homo sapiens) (UniProt P49760); conditions: at 1 µM
# [6] = biological target: Dual specificity protein kinase CLK2 (Homo sapiens) (UniProt P49760); conditions: at 10 µM
# [7] = biological target: Dual specificity protein kinase CLK3 (Homo sapiens) (UniProt P49761); conditions: at 1 µM
# [8] = biological target: Dual specificity protein kinase CLK3 (Homo sapiens) (UniProt P49761); conditions: at 10 µM
# [9] = biological target: Tyrosine-protein kinase CSK (Homo sapiens) (UniProt P41240); conditions: at 1 µM
# [10] = biological target: Tyrosine-protein kinase CSK (Homo sapiens) (UniProt P41240); conditions: at 10 µM
# [11] = biological target: Calcium/calmodulin-dependent protein kinase type 1 (Homo sapiens) (UniProt Q14012); conditions: at 1 µM
# [12] = biological target: Calcium/calmodulin-dependent protein kinase type 1 (Homo sapiens) (UniProt Q14012); conditions: at 10 µM
# [13] = biological target: Calcium/calmodulin-dependent protein kinase type II subunit beta (Homo sapiens) (UniProt Q13554); conditions: at 1 µM
# [14] = biological target: Calcium/calmodulin-dependent protein kinase type II subunit beta (Homo sapiens) (UniProt Q13554); conditions: at 10 µM
# [15] = biological target: Calcium/calmodulin-dependent protein kinase type II subunit gamma (Homo sapiens) (UniProt Q13555); conditions: at 1 µM
# [16] = biological target: Calcium/calmodulin-dependent protein kinase type II subunit gamma (Homo sapiens) (UniProt Q13555); conditions: at 10 µM
# [17] = biological target: Calcium/calmodulin-dependent protein kinase type II subunit delta (Homo sapiens) (UniProt Q13557); conditions: at 1 µM
# [18] = biological target: Calcium/calmodulin-dependent protein kinase type II subunit delta (Homo sapiens) (UniProt Q13557); conditions: at 10 µM
# [19] = biological target: T2, Calcium/calmodulin-dependent protein kinase type IV (Homo sapiens) (UniProt Q16566); conditions: at 1 µM
# T2 sequence (whole entry): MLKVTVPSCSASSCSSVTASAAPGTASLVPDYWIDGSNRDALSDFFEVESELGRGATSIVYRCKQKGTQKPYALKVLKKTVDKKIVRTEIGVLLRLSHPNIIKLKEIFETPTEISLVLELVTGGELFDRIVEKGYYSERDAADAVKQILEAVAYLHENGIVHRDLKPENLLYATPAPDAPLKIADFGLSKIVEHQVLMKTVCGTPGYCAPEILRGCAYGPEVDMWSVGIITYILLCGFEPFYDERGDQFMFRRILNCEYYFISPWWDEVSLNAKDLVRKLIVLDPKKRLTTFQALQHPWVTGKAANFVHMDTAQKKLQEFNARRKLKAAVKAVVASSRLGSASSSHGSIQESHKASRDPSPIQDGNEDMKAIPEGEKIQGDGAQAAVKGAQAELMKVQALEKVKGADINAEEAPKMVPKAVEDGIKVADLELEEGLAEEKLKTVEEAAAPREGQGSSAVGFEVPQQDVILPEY
# [20] = biological target: T2, Calcium/calmodulin-dependent protein kinase type IV (Homo sapiens); conditions: at 10 µM
# Chain of Tyrosine-protein kinase CSK (Homo sapiens) (P41240 2-450 limits assumed): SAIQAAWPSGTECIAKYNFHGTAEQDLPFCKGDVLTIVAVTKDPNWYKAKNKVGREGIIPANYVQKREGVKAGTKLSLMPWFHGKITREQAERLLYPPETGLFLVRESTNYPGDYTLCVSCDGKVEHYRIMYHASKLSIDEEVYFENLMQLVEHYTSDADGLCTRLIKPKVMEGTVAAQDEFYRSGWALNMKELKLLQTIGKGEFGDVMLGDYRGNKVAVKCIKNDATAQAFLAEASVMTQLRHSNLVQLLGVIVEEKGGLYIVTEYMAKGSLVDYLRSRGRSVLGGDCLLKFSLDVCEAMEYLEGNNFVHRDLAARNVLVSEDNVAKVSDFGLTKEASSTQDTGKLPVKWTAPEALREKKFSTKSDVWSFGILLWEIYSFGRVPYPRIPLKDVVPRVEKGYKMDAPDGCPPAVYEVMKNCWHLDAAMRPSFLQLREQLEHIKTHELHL
# Chain of Calcium/calmodulin-dependent protein kinase type 1 (Homo sapiens) (Q14012 whole entry, looked up): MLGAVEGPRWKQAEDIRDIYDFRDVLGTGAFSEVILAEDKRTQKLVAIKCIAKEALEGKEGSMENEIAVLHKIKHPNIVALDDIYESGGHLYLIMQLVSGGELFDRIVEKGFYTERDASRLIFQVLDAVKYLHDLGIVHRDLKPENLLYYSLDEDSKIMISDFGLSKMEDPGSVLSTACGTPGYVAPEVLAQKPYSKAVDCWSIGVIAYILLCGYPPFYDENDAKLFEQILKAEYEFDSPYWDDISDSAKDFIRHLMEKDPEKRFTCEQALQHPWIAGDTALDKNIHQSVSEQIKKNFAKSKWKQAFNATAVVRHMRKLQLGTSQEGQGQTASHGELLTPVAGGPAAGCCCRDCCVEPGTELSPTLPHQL
# Chain of Dual specificity protein kinase CLK2 (Homo sapiens) (P49760 whole entry, looked up): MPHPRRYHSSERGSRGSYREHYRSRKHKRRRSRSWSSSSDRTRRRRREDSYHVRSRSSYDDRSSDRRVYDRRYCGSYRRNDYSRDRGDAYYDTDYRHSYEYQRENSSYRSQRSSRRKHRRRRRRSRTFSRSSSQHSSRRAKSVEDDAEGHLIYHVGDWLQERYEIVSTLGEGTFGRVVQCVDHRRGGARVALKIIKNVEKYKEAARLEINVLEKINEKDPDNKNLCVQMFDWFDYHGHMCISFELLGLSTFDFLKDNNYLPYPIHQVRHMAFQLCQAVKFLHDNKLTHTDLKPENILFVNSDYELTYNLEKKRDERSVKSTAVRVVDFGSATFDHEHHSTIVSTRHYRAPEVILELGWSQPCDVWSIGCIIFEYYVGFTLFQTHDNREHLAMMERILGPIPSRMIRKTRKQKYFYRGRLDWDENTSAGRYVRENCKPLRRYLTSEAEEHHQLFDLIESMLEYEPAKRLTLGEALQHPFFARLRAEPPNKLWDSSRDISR
# Chain of Casein kinase II subunit alpha' (Homo sapiens) (P19784 whole entry, looked up): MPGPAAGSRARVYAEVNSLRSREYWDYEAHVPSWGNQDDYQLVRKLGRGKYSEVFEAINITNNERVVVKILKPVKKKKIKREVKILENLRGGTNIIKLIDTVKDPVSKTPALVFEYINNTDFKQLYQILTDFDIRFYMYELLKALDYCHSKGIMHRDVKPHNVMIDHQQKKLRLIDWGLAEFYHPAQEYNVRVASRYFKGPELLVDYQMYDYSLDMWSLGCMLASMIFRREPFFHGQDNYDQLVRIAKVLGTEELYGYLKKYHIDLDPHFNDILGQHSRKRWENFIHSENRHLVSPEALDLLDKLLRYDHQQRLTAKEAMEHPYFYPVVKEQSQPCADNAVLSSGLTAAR
# T1 sequence (P19784 whole entry, looked up): as above
# T1 sequence (P67870 whole entry, looked up): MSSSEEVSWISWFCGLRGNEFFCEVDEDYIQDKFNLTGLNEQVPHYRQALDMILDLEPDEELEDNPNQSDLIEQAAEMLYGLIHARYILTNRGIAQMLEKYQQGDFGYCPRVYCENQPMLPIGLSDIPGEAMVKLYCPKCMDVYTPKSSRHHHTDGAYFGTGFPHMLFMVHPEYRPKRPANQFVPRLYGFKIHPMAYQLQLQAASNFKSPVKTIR
# T1 sequence (P68400 whole entry, looked up): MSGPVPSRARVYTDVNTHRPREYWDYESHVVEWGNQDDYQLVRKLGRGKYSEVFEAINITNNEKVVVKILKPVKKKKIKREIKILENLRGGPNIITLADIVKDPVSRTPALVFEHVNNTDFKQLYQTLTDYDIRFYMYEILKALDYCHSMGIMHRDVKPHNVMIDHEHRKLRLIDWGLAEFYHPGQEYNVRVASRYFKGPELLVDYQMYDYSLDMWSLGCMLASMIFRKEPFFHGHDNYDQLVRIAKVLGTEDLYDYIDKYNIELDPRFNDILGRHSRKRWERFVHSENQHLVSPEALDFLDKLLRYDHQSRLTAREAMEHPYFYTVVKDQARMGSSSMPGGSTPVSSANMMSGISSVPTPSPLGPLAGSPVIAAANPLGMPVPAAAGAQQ
# Chain of Dual specificity protein kinase CLK3 (Homo sapiens) (P49761 whole entry, looked up): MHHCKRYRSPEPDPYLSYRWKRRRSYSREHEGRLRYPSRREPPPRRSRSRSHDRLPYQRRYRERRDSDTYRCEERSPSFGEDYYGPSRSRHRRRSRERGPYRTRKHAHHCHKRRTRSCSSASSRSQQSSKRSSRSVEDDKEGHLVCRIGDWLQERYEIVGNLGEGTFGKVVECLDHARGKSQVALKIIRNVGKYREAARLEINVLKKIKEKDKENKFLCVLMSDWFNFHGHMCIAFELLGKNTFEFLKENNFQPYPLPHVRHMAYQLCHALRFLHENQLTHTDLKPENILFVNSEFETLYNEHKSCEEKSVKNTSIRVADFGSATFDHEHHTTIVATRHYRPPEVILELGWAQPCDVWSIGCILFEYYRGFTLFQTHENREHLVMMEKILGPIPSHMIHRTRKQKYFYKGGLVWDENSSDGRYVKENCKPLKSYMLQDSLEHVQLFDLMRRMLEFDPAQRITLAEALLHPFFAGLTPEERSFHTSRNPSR
# Chain of Calcium/calmodulin-dependent protein kinase type II subunit beta (Homo sapiens) (Q13554 whole entry): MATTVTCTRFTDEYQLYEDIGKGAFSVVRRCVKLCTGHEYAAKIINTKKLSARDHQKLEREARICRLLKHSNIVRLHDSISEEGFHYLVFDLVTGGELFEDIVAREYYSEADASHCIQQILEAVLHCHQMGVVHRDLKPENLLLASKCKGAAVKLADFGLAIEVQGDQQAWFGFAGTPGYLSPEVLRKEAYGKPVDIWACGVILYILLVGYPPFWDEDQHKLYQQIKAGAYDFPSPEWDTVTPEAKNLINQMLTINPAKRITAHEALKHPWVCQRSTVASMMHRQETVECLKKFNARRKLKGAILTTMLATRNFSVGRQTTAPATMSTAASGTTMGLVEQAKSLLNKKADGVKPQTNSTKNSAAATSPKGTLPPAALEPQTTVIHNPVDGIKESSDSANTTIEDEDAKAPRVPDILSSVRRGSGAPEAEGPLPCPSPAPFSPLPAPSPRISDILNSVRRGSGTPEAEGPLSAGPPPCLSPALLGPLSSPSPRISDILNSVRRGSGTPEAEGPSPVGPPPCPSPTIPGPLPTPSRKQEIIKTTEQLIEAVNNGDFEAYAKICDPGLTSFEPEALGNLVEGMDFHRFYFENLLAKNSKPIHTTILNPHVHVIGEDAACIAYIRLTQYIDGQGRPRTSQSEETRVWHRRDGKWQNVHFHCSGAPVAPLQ
# Chain of Calcium/calmodulin-dependent protein kinase type II subunit delta (Homo sapiens) (Q13557 whole entry): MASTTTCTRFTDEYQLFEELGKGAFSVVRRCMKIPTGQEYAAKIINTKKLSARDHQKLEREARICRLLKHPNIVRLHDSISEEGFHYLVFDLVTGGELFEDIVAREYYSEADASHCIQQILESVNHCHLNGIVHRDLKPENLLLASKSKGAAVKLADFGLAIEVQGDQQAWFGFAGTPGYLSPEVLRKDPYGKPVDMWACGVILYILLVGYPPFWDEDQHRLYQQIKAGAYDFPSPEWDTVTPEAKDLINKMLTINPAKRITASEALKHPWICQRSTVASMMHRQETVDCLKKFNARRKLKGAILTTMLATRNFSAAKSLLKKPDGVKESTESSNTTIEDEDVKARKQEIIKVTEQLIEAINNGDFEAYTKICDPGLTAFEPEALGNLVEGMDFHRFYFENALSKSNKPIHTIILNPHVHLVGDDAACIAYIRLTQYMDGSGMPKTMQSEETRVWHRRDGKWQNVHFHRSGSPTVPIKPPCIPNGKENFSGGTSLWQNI
# Chain of Calcium/calmodulin-dependent protein kinase type II subunit gamma (Homo sapiens) (Q13555 whole entry): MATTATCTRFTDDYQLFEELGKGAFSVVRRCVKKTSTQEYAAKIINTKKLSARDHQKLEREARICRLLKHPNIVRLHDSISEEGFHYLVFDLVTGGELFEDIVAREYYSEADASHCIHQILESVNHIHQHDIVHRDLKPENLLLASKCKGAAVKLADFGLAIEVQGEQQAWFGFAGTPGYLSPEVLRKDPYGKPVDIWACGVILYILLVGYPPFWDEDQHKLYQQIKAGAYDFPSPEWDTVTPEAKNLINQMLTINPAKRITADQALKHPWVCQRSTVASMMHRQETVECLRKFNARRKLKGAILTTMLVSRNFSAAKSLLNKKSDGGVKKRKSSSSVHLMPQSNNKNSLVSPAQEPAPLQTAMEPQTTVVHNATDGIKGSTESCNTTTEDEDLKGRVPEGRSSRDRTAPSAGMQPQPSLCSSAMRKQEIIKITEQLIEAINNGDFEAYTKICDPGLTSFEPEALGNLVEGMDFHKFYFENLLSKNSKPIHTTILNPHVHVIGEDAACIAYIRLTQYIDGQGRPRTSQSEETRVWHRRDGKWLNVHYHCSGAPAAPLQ
SMILES,residual activity [1] [%],residual activity [2] [%],residual activity [3] [%],residual activity [4] [%],residual activity [5] [%],residual activity [6] [%],residual activity [7] [%],residual activity [8] [%],residual activity [9] [%],residual activity [10] [%],residual activity [11] [%],residual activity [12] [%],residual activity [13] [%],residual activity [14] [%],residual activity [15] [%],residual activity [16] [%],residual activity [17] [%],residual activity [18] [%],residual activity [19] [%],residual activity [20] [%]
COc1ccc(CNc2nc(N(CCO)CCO)nc3c2ncn3C(C)C)cc1,96,101,100,107,48,18,87,62,106,96,85,55,89,55,99,63,92,54,113,78
CC(C)n1cnc2c(NCc3ccccc3)nc(NCCCO)nc21,102,94,110,108,53,14,88,67,104,100,80,68,84,66,94,59,86,58,112,90
Oc1ccc(Nc2nc(-c3ccc(Cl)cc3)cs2)cc1,101,97,100,99,118,101,92,75,98,113,94,53,98,92,98,89,102,98,102,114
CC(C)n1cnc2/c(=N/c3cccc(Cl)c3)nc(NCCO)[nH]c21,89,86,108,103,19,6,55,12,101,88,87,71,75,41,13,6,19,11,103,66
COc1ccc(S(=O)(=O)N(CCO)c2ccccc2CN(C)C/C=C/c2ccc(Cl)cc2)cc1,89,94,106,95,127,102,89,86,115,84,92,38,96,20,107,67,101,47,106,92
O=C(Nc1cccc(Nc2cc(Nc3cccc(C(F)(F)F)c3)ncn2)c1)C1CC1,107,104,114,103,99,101,89,32,114,96,114,57,91,86,98,74,97,67,116,94
CC(=O)O/N=C1\C(=C2\C(=O)Nc3cc(Br)ccc32)Nc2ccccc21,96,90,102,89,102,65,82,76,104,86,82,50,79,27,23,4,17,4,100,90
CO[C@H]1[C@@H](OC)C[C@H](C)[C@@H](OC)C2=CC(=O)C=C(NC(=O)/C(C)=C/C=C/[C@H](OC)[C@@H](OC(N)=O)/C(C)=C/[C@@H]1C)C2=O,88,111,99,99,100,110,88,89,108,118,115,88,97,93,107,100,102,110,89,81
COc1cccc(-c2cc(=O)c3ccccc3o2)c1N,94,96,119,106,116,105,90,71,104,111,97,82,92,87,98,98,101,99,108,108
O=C1NC(=O)c2cc(Nc3ccc(F)cc3)c(Nc3ccc(F)cc3)cc21,90,110,125,96,100,40,79,129,98,93,109,71,85,50,111,102,110,88,119,66
Oc1ccc(-c2nc(-c3ccc(F)cc3)c(-c3ccncc3)[nH]2)cc1,107,107,122,97,123,104,94,90,126,104,111,100,92,52,110,89,98,76,115,99
CCC(=O)Nc1ccc2ncnc(Nc3cccc(Br)c3)c2c1,107,101,125,90,125,105,76,142,104,93,96,98,90,80,100,74,109,79,123,73
Cn1cnc2cc3c(Nc4cccc(Br)c4)ncnc3cc21,87,119,126,89,106,75,91,112,105,97,103,54,93,89,85,43,97,52,105,86
